MITF TRPM1 inh – inhibitors of MITF-driven TRPM1 promoter in melanoma cells; inhibition, % at 12.5 µM; SK-MEL-5 TRPM1 promoter luciferase, 24 h; hit rate 0.83% among 330,000;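 active = mean inhibition across replicates of 60% or more, whatever share of single replicates reaches that level; inconclusive = some that reach 60%, reason not given; inactive = mean inhibition across replicates below 60%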
Wnt act – Wnt/beta-catenin pathway activation. Wnt/beta-catenin reporter cell assay, activator, plate reader. activation, % at 9.35 µM. hit rate 1.2% among 300,000; in the data active = activation above about 30%, passing the limit was not always enough; inconclusive = no clear call, values can overlap the other calls
esBAF inh – SWI/SNF esBAF complex inhibition | reporter increase, % at 12.5 µM | hit rate 2% among 350,000 | mouse ES cells, Bmi1-luciferase knock-in reporter, 24 h; 100% = twice the neutral-well signal; in the data active = activation above about 40%; inconclusive = no clear call, values can overlap the other calls;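 also: a rise in the Bmi1 reporter signal indicates esBAF inhibition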
EWS-Fli inh – blocks EWS/Fli oncoprotein-driven transcription | A673 NR0B1-luciferase reporter, viability-normalised | inhibition, % at 12.6 µM | hit rate 0.67% among 350,000;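 active = mean inhibition of at least 50% after viability correction, with every replicate also passing that limit; inconclusive = mean reaches 50% but only one of two replicates passes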;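 also: firefly luciferase signal divided by Alamar Blue viability fluorescence both relative to DMSO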
MITF act – MITF TRPM1 promoter activation in melanoma cells; activation, % at 12.5 µM; SK-MEL-5 TRPM1-promoter luciferase, 24 h; % of positive control, neutral wells = 0; hit rate 0.75% among 300,000; AID 588334;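 active = mean activation of at least 80% with every replicate also reaching 80%; inconclusive = mean reaches 80% but some replicate falls short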
PAX8 reporter – lowers PAX8-driven luciferase in RMG-I cells; RMG-I TPO-luciferase reporter, SteadyGlo, 24 h; AID 652154; hit rate 1.2% among 360,000; inhibition, % at 12.6 µM;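 active = mean replicate inhibition at least 60% with every replicate also reaching 60%; inconclusive = only one of the two criteria is met; inactive = mean below 60% and not all replicates reaching 60%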;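 also: luciferase light reporting Pax8 driven TPO promoter activity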
A number is an active result; n = inactive; u = inconclusive; x = no result shown. Shown are actives, neighbours in structure and some others; about 4% of the full set was active somewhere.

SMILES | MITF TRPM1 inh | Wnt act | esBAF inh | EWS-Fli inh | MITF act | PAX8 reporter
CO[C@@H]1CN(C)C(=O)c2ccc(NC(=O)C3CCCCC3)cc2OC[C@@H](C)N(Cc2cccnc2)C[C@H]1C | x | x | n | n | x | n
C[C@@H]1CCCCCCCCC(=O)OCCN[C@H](C)CCCCCCCCC(=O)OCCN[C@H](C)CCCCCCCCC(=O)OCCN1 | 64 | x | n | x | n | x
CN(C)c1nc2c(N)ncnc2n1C1OC(CO)C(O)C1O (stereo not drawn) | n | n | n | n | n | n
CNC[C@H]1Oc2cc(C#Cc3ccc(OC)cc3)ccc2S(=O)(=O)N([C@H](C)CO)C[C@@H]1C | x | x | n | n | x | x
O=S(=O)(CCSc1nc2ccccc2s1)c1nc2ccccc2s1 | n | n | x | x | n | 104.2
CC(C)C#Cc1ccc2c(c1)O[C@@H](CN(C)C)[C@H](C)CN([C@@H](C)CO)S2(=O)=O | x | x | n | n | x | n
CC(=O)c1ccc(Oc2ccc(C(C)=O)cc2)cc1 | n | n | 42.0 | x | n | n
Fc1ccccc1-c1cc2ccccc2cn1 | n | 36 | 61 | n | n | n
O=C1c2ccccc2C(=O)N1CCOc1cccc(Br)c1 | n | n | 41.4 | n | n | n
COC(=O)c1ccc2nc(-c3cccc(Cl)c3)c(Cc3ccsc3)n2c1 | x | n | 55 | n | x | n
Cc1ccc(NC2=CC(=O)C(=O)c3ccccc32)c(C)c1 | x | n | n | n | x | n
Clc1ncccc1-c1nnn(-c2ccccc2Br)n1 | n | n | 50 | n | n | n
C[C@@H]1CN([C@@H](C)CO)C(=O)c2cc(NC(=O)Nc3ccccc3)ccc2O[C@@H](C)CCCCO[C@@H]1CN(C)Cc1ccc(C(F)(F)F)cc1 | x | x | n | n | x | 74.4
C[C@@H]1CN([C@@H](C)CO)C(=O)c2cc(NC(=O)CCCN(C)C)ccc2O[C@H]1CN(C)S(=O)(=O)c1ccc(F)cc1 | x | x | n | n | x | n
CCn1c(/C=C/N(C(C)=O)c2ccccc2)[n+](CCCS(=O)(=O)[O-])c2cc(Cl)c(Cl)cc21 | n | n | x | n | n | n
Cn1cnc(S(=O)(=O)N2C[C@H](O)COC[C@H]3O[C@H](CC(=O)NCc4ccc(F)cc4)CC[C@@H]32)c1 | x | x | n | n | x | n
CCC1=[N+](CC(=O)c2ccc(C)cc2)CCn2c(C)ccc21 | n | n | x | n | n | n
COc1ccc(-c2csc(Nc3ccc(C)cn3)n2)cc1OC | n | n | 61 | n | n | n
O=c1c2ccccc2ncn1C1CCCCC1 | n | x | n | x | n | x
Cn1c(=N)n(CC(=O)c2ccc(Cl)c(Cl)c2)c2ccccc21 | n | n | n | 73 | n | n
CC(=O)N(C)C[C@@H]1Oc2cc(-c3ccc(F)cc3)ccc2S(=O)(=O)N([C@H](C)CO)C[C@@H]1C | x | x | n | n | x | x
C[C@H](CO)N1C[C@H](C)[C@H](CN(C)C(=O)Nc2ccc(F)cc2)Oc2ccc(NC(=O)Nc3ccc4c(c3)OCO4)cc2C1=O | x | x | n | n | x | n
COc1ccc(NC(=O)Nc2ccc3c(c2)C(=O)N([C@@H](C)CO)C[C@H](C)[C@H](CN(C)C(=O)Nc2ccccc2)O3)cc1 | x | x | n | n | x | x
CC1(C)CC(=O)C=C(c2ccc(-c3ccccc3)cc2)C1 | n | n | 74 | n | 142 | n
Cc1ccsc1/C=N/Nc1ncnc2nc[nH]c12 | n | n | x | n | n | n
SMILES | MITF TRPM1 inh | Wnt act | esBAF inh | EWS-Fli inh | MITF act | PAX8 reporter
CCCNC(=O)N(C)C[C@@H]1Oc2ncc(C#C[C@@H](C)O)cc2C(=O)N([C@@H](C)CO)C[C@H]1C | x | x | n | n | x | x
CC(C)c1nnc(NC(=O)c2ccc3ccccc3c2)s1 | n | n | n | n | n | n
Cc1ccc(O)c(C(=O)CC(=O)c2ccc(Cl)cc2)c1 | n | n | n | n | x | n
COCCNC(=O)C[C@@H]1C[C@H]2c3cc(N(C)C)ccc3O[C@H]2[C@@H](CO)O1 | x | x | n | n | x | n
CN1[C@@H]2c3cccc(=O)n3C[C@@H]2[C@@H](CO)[C@@H]1C(=O)NCC1CCCCC1 | x | x | n | n | x | n
C[C@@H]1CCCCO[C@H](CN(C)Cc2ccc(C(F)(F)F)cc2)[C@@H](C)CN([C@H](C)CO)C(=O)c2cc(NC(=O)Nc3ccc4c(c3)OCO4)ccc2O1 | x | x | n | n | x | n
CCn1ccnc1CN(C)C(=O)c1cc(COc2ccccc2SC)on1 | n | n | 59 | n | u | x
Cc1ccc(NC(=O)C2CC(=O)N(c3ccc4c(c3)OCCO4)C2)nc1 (stereo not drawn) | n | n | x | n | n | n
CC(C)(C)c1ccc(C(=O)NCc2ccccc2)cc1 | n | n | x | n | 88.4 | n

Screening data deposited in PubChem BioAssay by Broad Institute.
